According to PubChem BioAssay AID1778 (Sanford-Burnham Center for Chemical Genomics, 2009):
About 260 (0.09%) of roughly 290,000 compounds were called active. This is one part of a sample in which actives are shown more often than they occur. Measured potencies and affinities stand elsewhere. Values without a mark were called inactive. No stated cut-off is given here; in the data, active means inhibition above about 50%; inactive means the rest.

molecular target: Kappa-type opioid receptor (Homo sapiens) (UniProt P41145); assay: KOR antagonists, beta-arrestin recruitment, cell-based, luminescence, uHTS (AID 1778); details: antagonist mode, hits give high values; at 10 µM unless noted
Sequence (P41145 whole entry, looked up): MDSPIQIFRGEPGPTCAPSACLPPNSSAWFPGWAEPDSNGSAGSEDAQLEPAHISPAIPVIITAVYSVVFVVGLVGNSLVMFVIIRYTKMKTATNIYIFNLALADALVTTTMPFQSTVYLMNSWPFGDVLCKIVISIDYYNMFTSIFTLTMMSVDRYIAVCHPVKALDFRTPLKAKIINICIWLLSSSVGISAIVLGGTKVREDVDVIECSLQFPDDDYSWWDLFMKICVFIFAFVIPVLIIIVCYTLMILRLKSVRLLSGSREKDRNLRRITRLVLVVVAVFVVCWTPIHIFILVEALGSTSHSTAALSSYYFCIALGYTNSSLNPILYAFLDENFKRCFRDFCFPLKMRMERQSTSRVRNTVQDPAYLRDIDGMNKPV

| Structure (SMILES) | inhibition |
| --- | --- |
| Cc1ccc(NS(=O)(=O)c2cccc3cccnc23)c(Br)c1 | -14.5% |
| CC(NC(=O)c1cc2cc([N+](=O)[O-])ccc2oc1=O)C1CCCO1 (stereo not drawn) | -4.3% [at 20 µM] |
| O=[N+]([O-])c1ccccc1S(=O)(=O)Nc1ncccn1 | -24.4% |
| CCCN(CCC)S(=O)(=O)c1ccc(C(=O)Nc2nnc(-c3cc(OC)cc(OC)c3)o2)cc1 | -91.7% |
| CN(C)c1cc(Nc2cccc(O)c2)c([N+](=O)[O-])c2nonc12 | -7.7% |
| C/C(=N\NC(=O)c1cc(Br)ccc1O)c1cccs1 | -5.5% |
| CC(=O)Nc1ccc(S(=O)(=O)Nc2cccc3cccnc23)cc1 | -32.6% |
| CC1=NN(c2ccccc2)C(=O)/C1=C\C=C\c1ccccc1 | -34.7% |
| Nc1c2c(nc3sc4c(c13)CCCC4)-c1ccccc1CC2 | 9.5% |
| COc1cc(OC)cc(C(=O)NCC(=O)OCc2cc(=O)oc3cc(OC)ccc23)c1 | 9.7% |
| Cc1ccc(Cl)cc1NC(=S)Nn1cnnc1 | -13.2% |
| COc1ccccc1/C=N/N1C(=O)c2cccc3cccc(c23)C1=O | -44.5% |
| Cc1cccc(NC(=O)CSc2cccc3cccnc23)c1 | -3% |
| Cc1ccccc1Cn1c(=O)n(-c2ccccc2)c(=O)c2ccc(C(=O)NCc3ccco3)cc21 | 20.6% |
| COc1ccc(C(=O)N/N=C(\C)c2ccccn2)cc1OC | 95% (active) |
| Fc1ccccc1/C=N/Nc1ncnc2ccccc12 | 10.9% |
| Cc1cccc(N(C(=O)c2snc(C(N)=O)c2N)C(C(=O)NC2CCCC2)c2ccncc2)c1 (stereo not drawn) | 12.2% |
| CCS(=O)(=O)c1ccc(N=Nc2ccc(O)c3ncccc23)c(OC)c1 | 14% |
| Cc1cccc(Nc2nc(N)c([N+](=O)[O-])c(N3CC(C)CC(C)C3)n2)c1 (stereo not drawn) | -15% |
| CCN1CCN(CCC(=O)Nc2ccc(C)cc2)CC1 | -48.9% [at 20 µM] |
| COc1ccc(C(NC(=O)c2ccc(=O)[nH]c2)C(=O)Nc2ccc(C(C)C)cc2)cc1 (stereo not drawn) | -5% |

| Structure (SMILES) | inhibition |
| --- | --- |
| O=C(OCC(=O)c1ccc(Cl)s1)c1ccccn1 | 34% |
| Fc1ccccc1COc1ccc(/C=N/NC(=S)NCc2ccccc2)cc1 | -4.9% |
| CCOc1ccc(N=Nc2ccc(O)c3ncccc23)cc1 | 32% |
| COc1ccccc1N(CC(O)COc1ccccc1)S(=O)(=O)c1ccccc1 (stereo not drawn) | 25.7% |
| CC(=O)c1ccc(Nc2ccc([N+](=O)[O-])c3nonc23)cc1 | 37.3% [at 20 µM] |
| COc1ccc(CNC(=O)c2ccc(CN3CCOCC3)cc2)cc1 | -18.5% |
| Cc1ccc(C(=O)N/C(=C\c2ccc(F)cc2)C(=O)NCCCn2ccnc2)cc1 | 21.6% |
| N/C(=N\OC(=O)c1ccc2c(c1)OCO2)c1cccnc1 | -2.2% [at 20 µM] |
| COc1ccc(/C=C/c2ccc3cccc(O)c3n2)cc1Br | -9.3% |
| Cc1ccc2nc(N3C(=O)CNC3=S)sc2c1 | 45.5% |
| CCOCCCNC(=O)C(c1ccc(C)cc1)N(Cc1ccc2c(c1)OCO2)C(=O)CNC(C)=O (stereo not drawn) | -0.2% |
| Nc1nc(NC(=O)c2cccs2)nn1-c1ccccc1 | -23% |
| CC1(C)Cc2c(c(-c3ccco3)nc3sc4c(NCC5CCCO5)ncnc4c23)CO1 (stereo not drawn) | -42.4% |
| O=C(Nc1ccc(Oc2ccccc2)cc1)c1cnc2n(c1=O)CCS2 | 0.1% |
| CCOc1ccccc1C(=O)NC1CC2CCCC(C1)N2Cc1ccccc1 (stereo not drawn) | 5.8% |
| CC(C)c1nc2sc3c(c2c(=O)n1N)CC(C)(C)OC3 | 13% |
| COCCn1c(SCC(=O)N2CCCC2)nnc1-c1ccco1 | 10.6% |
| N=C1C(c2nc3ccccc3s2)=C(O)CN1CCCO | 5.8% |
| CCN(CC)C(=O)Sc1cccc2cccnc12 | 19.2% |
| O=C(Nc1nc(-c2ccccn2)cs1)c1cc(Cl)ccc1[N+](=O)[O-] | 86.8% (active) |
| Cc1ccc(-c2cc(C(=O)Nc3cc(C)ccc3C)[nH]n2)c(O)c1 | 9.1% |

| Structure (SMILES) | inhibition |
| --- | --- |
| O=S(=O)(NCCc1ccccc1)c1ccc(-n2cnnn2)cc1 | -7.2% |
| CC(=O)/C(=N\Nc1ccccc1)Sc1cccc2cccnc12 | 13.9% |
| COc1cccc(N2C(=O)CC(N3CCN(c4ccc([N+](=O)[O-])cc4)CC3)C2=O)c1 (stereo not drawn) | -48.1% [at 20 µM] |
| CCc1ccc(N(CC(=O)NC)S(C)(=O)=O)cc1 | 9.3% |
| CC(=O)c1cc(-c2ccccc2)[nH]c1N1CCOCC1 | -10.8% |
| O=[N+]([O-])c1ccc(Nc2ccccc2O)c2nonc12 | 10.2% [at 20 µM] |
| O=C(C(Sc1ccccc1)c1ccc(Br)cc1)N1CCOCC1 (stereo not drawn) | 20.5% |
| Nc1c2c(nc3sc4c(c13)CCCCC4)CCCCC2 | -28.2% |
| Oc1c(CN2CCc3ccccc3C2)cc(Cl)c2cccnc12 | -4% |
| CCOc1cc(/C=C2\SC(=S)N(Nc3ccccc3)C2=O)ccc1O | 9% |
| Cc1ccc(Cc2cnc(NC(=O)c3cccs3)s2)cc1 | -17.2% |
| CCCn1c2ccccc2c2cnn(CC(=O)NCCN(C)C)c(=O)c21 | -19% |
| COc1ccc(NC(=O)CSc2nnnn2-c2ccc(OC)cc2)cc1 | -1.3% |
| C=CCOC(=O)C(=O)/C=C/c1ccc2c(c1)Cc1ccccc1-2 | -23.3% |
| CC(CCc1ccccc1)NC(=O)c1cccc(F)c1 (stereo not drawn) | -19.3% [at 20 µM] |
| O=C1OC(c2cccs2)=N/C1=C\c1ccc(-c2cccc(Cl)c2)o1 | -15.5% |
| O=C(Nc1nnc(-c2cccs2)o1)c1cccc(C(F)(F)F)c1 | 100% (active) |
| CC(C)C(=O)OCC(=O)NCc1ccccc1Cl | -7.3% |
| COc1ccc(-c2nnc(NC(=O)c3ccc4c(c3)OCCO4)o2)cc1 | 29.6% |
| CSc1sc2ccccc2[n+]1CCCS(=O)(=O)[O-] | 21.2% |
| CC(C)Oc1ccc(N2CC(C(=O)Nc3ccccn3)CC2=O)cc1 (stereo not drawn) | 19.8% [at 20 µM] |
